According to PubChem BioAssay AID652126 (The Scripps Research Institute Molecular Screening Center, 2013):
Hit rate of the full screen: of about 370,000 compounds, about 3,700 (1%) were called active.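 The calls were made as follows: active = activation above the mean over all tested compounds plus 3 SD (cut at about 0.9% in these data); inactive = the rest.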 Many of the other results were omitted from the sample, so actives are more common in it than they were.

Each compound was assayed on Nuclear hormone receptor DAF-12 (Strongyloides stercoralis) (assay: S. stercoralis DAF-12 nuclear receptor activators, primary screen, cell-based, luminescence, HEK293, GRIP1 co-expression, lit1-tk-luc (AID 652126;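 also: 0% = DMSO-only wells and 100% = 3 µM delta7-dafachronic acid wells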)). Conditions: HEK293 ssDAF-12/GRIP1 lit1-tk-luc reporter, at 6.8 µM, hits give high values.

SMILES	activation
COc1c(O)ccc2c1-c1c3c(cc4c1C(C2)N(C)CC4)OCO3 (stereo not given)	-0.77% (inactive)
CN(C)S(=O)(=O)c1cc(C(=O)N2CCC(C(=O)O)(c3ccccc3)CC2)ccc1Cl	-1.1% (inactive)
CCNc1nc2[nH]c(=O)c3c(c2s1)OC(N)=C(C#N)C3c1cccs1 (stereo not given)	-0.98% (inactive)
COP(=O)(Sc1ccccc1)C(Cc1ccccc1)NC(=O)OCc1ccccc1 (stereo not given)	-1.15% (inactive)
COc1ccc(CNCCc2c[nH]c3ccccc23)cc1OC	1.6% (active)
Clc1ccc2nc3c(c(-c4ccccc4)c2c1)CNCC3	-0.92% (inactive)
Cc1ccccc1CCC[C@@H](CC1CCCCC1)CN(C)C(=O)Oc1ccccc1	-1.05% (inactive)
COc1ccc(C2C=C(C)Oc3c2c(=O)oc2ccccc32)cc1OC (stereo not given)	-0.69% (inactive)
COc1ccc2c(c1)NP(=S)(c1ccccc1)N2 (stereo not given)	1.75% (active)
Cc1cc(C)c2c(c1)NP(=S)(c1ccccc1)N2 (stereo not given)	-0.09% (inactive)
C[C@]12CCC3C(CC[C@H]4[C@H](O)[C@H](O)CC[C@]34C)C1CC[C@@H]2O (stereo not given in full)	-0.82% (inactive)
Cc1ccc(OC(=O)N(C)C[C@@H]2OCc3cnnn3CCCC(=O)N([C@H](C)CO)C[C@@H]2C)cc1	-0.97% (inactive)
CN(C)c1nc(N(C)C)nc(N(C#N)CCCl)n1	-1.19% (inactive)
O=C(CSC1c2ccccc2-c2ccccc21)N/N=C/c1ccccc1	-0.76% (inactive)
COc1ccc(CNCCc2ccc3c(c2)OCO3)c(OC)c1OC	-0.57% (inactive)
CCOP(=S)(OCC)C(O)CCCCCn1c(=O)c(F)cn(C2CCCO2)c1=O (stereo not given)	1.73% (active)
O=c1c2ccccc2nc(/C=C/c2ccc(F)cc2)n1-c1ccccc1O	-0.65% (inactive)
N#CC1=C(N)Oc2c(c(=O)oc3ccccc23)C1c1ccccc1OC(=O)c1cccs1 (stereo not given)	1.09% (active)
c1cncc(CNCCc2c[nH]c3ccccc23)c1	-0.72% (inactive)
CO[C@H]([C@H](C)/C=C/N(C)C=O)[C@@H](C)C(=O)CC[C@H](C)[C@H](O)[C@H](C)[C@H]1OC(=O)/C=C/C(C)=C/[C@H](O)[C@H](OC)C[C@@H]2C=CC[C@@H](C[C@H](OC)[C@@]3(CO3)[C@@H](OC)C[C@@H](OC)[C@@H]1C)O2	-0.84% (inactive)
